Consider 21 compounds from PubChem BioAssay (Tox21).

Assay [1] can be described thus: A CellTox Green Cytotoxicity Assay to monitor cytotoxicity in HEK293 cells - 32 hour (AID 1224881). Note: nearly all actives have a fitted effect of over 40% in size. Note: potency is the fitted concentration of half-maximal effect. An outline of the steps:
(§1)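 Read-out: fluorescence of a cell-impermeant cyanine dye staining DNA of dead cells, proportional to cytotoxicity. HEK293, 600 cells/well with reagent, compound (23 nL DMSO) added after 5 h; reads at 0, 8, 16, 24, 32, 40 h.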

The nature of assay [2]: A CellTox Green Cytotoxicity Assay to monitor cytotoxicity in HepG2 cells - 0 hour (AID 1224882). Note: nearly all actives have a fitted effect of over 35% in size. Note: potency is the fitted concentration of half-maximal effect. In short, it runs like this:
(§2)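 HepG2, 600 cells/well premixed w/ CellTox Green; 5 h settle, 37 C/5% CO2; pintool cpd add (DMSO); 37 C, 40 h; fluorescence read at 0, 8, 16, 24, 32, 40 h.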

Assay [3] can be described thus: A CellTox Green Cytotoxicity Assay to monitor cytotoxicity in HepG2 cells - 32 hour (AID 1224883). Note: nearly all actives have a fitted effect of over 50% in size. Note: potency is the fitted concentration of half-maximal effect. An outline of the steps: as §2
Assay [4] in a line: A CellTox Green Cytotoxicity Assay to monitor cytotoxicity in HEK293 cells - 8 hour (AID 1224884). Note: nearly all actives have a fitted effect of over 35% in size. Note: potency is the fitted concentration of half-maximal effect. An outline of the steps:
as §1

A short description of assay [5]: qHTS RealTime-Glo MT Cell Viability Assay in HepG2 cells - 16 hour (AID 1224885). Note: nearly all actives have a fitted effect of over 50% in size. Note: potency is the fitted concentration of half-maximal effect. An outline of the steps: (§3)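 Cells + NanoLuc/prosubstrate dispensed (600 cells/well) → 5 h at 37 C/5% CO2 → compounds in DMSO transferred → 40 h incubation at 37 C, luminescence read at 0, 8, 16, 24, 32, 40 h.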
For orientation: Quantitative high-throughput screening tests each substance at several concentrations.

Assay [6] can be described thus: qHTS RealTime-Glo MT Cell Viability Assay in HEK293 cells - 24 hour (AID 1224886). For activity change, negative = cytotoxicity: top concentration of the series differs between compounds. Note: nearly all actives have a fitted effect of over 50% in size. Note: potency is the fitted concentration of half-maximal effect. An outline of the steps: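 Tox21 10K qHTS, HEK293, 600 cells/well, RealTime-Glo reagent co-dispensed with cells; 5 h preincubation, compound by pintool, 37 C, luminescence at 0–40 h.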
A short description of assay [7]: qHTS RealTime-Glo MT Cell Viability Assay in HEK293 cells - 8 hour (AID 1224887). For activity change, negative = cytotoxicity: top concentration of the series differs between compounds. Note: nearly all actives have a fitted effect of over 50% in size. Note: potency is the fitted concentration of half-maximal effect. In short, it runs like this: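 Luminescence readout at each listed time point; HEK293, 600 cells/well, RealTime-Glo MT reagent added with cells; compounds pinned (23 nL in DMSO) after 5 h at 37 C; continuous culture at 37 C.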
A short description of assay [8]: A CellTox Green Cytotoxicity Assay to monitor cytotoxicity in HEK293 cells - 16 hour (AID 1224888). Note: nearly all actives have a fitted effect of over 35% in size. Note: potency is the fitted concentration of half-maximal effect. In short, it runs like this: as §1
The nature of assay [9]: A CellTox Green Cytotoxicity Assay to monitor cytotoxicity in HepG2 cells - 8 hour (AID 1224890). Note: nearly all actives have a fitted effect of over 45% in size. Note: potency is the fitted concentration of half-maximal effect. An outline of the steps:
as §2

A short description of assay [10]: qHTS RealTime-Glo MT Cell Viability Assay in HepG2 cells - 0 hour (AID 1224889). Note: nearly all actives have a fitted effect of over 50% in size. An outline of the steps:
as §3

“And” between values parts separate entries of the source, which are not always exact repeats. Equal values may be shown once. Values without a mark were called inactive. Results filed as inconclusive are left out. The source made the active and inactive calls. Calls come from the whole dose curve; as a rule, active = well fitted curve in the direction sought with a large enough effect in the repeat runs; inconclusive = weak or mixed curves; inactive = no such curve, though single readings can be large; an effect the other way counts as inactive or inconclusive.
% is set by controls: 0 for no effect and ±100 for the full control effect.

As for `O=C(O)O`, the cytotoxicity increase in [1] was -1.24% [at 6.97 µM]; in assay [3], -9.49% [at 6.97 µM]; in assay [4], -0.487% [at 6.97 µM]; in assay [9], 4.8% [at 6.97 µM]. In assay [2], the cytotoxicity was 0.722% [at 6.97 µM]. Also, the activity change, negative = cytotoxic in assay [5] is -0.68% [at 6.97 µM]. Moreover, the activity change, negative = cytotoxicity in [6] is -0.471% [at 6.97 µM]; in assay [7], 1.73% [at 6.97 µM]. Besides, the activity change in assay [8] is 1.05% [at 6.97 µM, stronger effect = higher value].
`CC(C)CCOC(=O)/C=C/c1ccccc1`: the Potency result in [1], in [2], in [3], in [4], in assay [5] and in assay [6] was “inactive” in each case. Besides, the Potency entry in [7], in [8], in assay [10] and in [9] was “inactive” in each case.
In the case of `O[C@@H]([C@H](O)[C@H](O)CBr)[C@H](O)CBr`, the Potency result in assay [1], in assay [2], in [3], in assay [4], in assay [5] and in assay [6] was “inactive” each time. Further, the Potency entry in [7], in assay [8] and in assay [9] was “inactive” throughout.
In the case of `CCCC(=O)OCCc1ccccc1`, the Potency is 49 µM (active) in assay [1]; 38.9 µM (active) in assay [2]; 43.6 µM (active) in assay [3]; 38.9 µM (active) in [4]; 43.6 µM (active) in assay [8]; 43.6 µM (active) in [9]. In addition, the Potency entry in assay [5], in assay [6], in assay [7] and in assay [10] was “inactive” each time.
`C=C(C)c1cccc(C(=C)C)c1`: the Potency entry in assay [1], in assay [2], in [3], in [4], in [5] and in assay [6] was “inactive” in each case. The Potency result in assay [7], in assay [8] and in [9] was “inactive” throughout.
Take `O=C(O)c1cc(-c2ccc(F)cc2F)ccc1O`: the Potency result in [1], in [2], in assay [3], in assay [4], in assay [5] and in [6] was “inactive” throughout. Also, the Potency entry in [7], in assay [8], in [10] and in assay [9] was “inactive” throughout.
As to `O=C(O)c1cc(O)c2ccccc2c1O`, the Potency in assay [1] was 21.9 µM (active); in assay [3], 24.5 µM (active); in assay [5] it was 19.5 µM (active); in [6] it was 43.6 µM (active); in assay [7], 17.4 µM (active). Further, the Potency result in [2], in assay [4], in assay [8] and in assay [9] was “inactive” in each case.
With `Cc1c(F)c(N2CCNC(C)C2)cc2c1c(=O)c(C(=O)O)cn2C1CC1` (stereo not given), the Potency entry in assay [1], in assay [2], in [3], in assay [4], in assay [5] and in assay [6] was “inactive” throughout. In addition, the Potency entry in [7], in assay [8], in assay [10] and in [9] was “inactive” throughout.
As to `Cc1cc(C(C#N)c2ccc(Cl)cc2)c(Cl)cc1NC(=O)c1cc(I)cc(I)c1O` (stereo not given), the Potency entry in [1], in assay [2], in assay [3], in [4], in assay [5] and in [6] was “inactive” in each case. The Potency entry in assay [7], in [8], in assay [10] and in assay [9] was “inactive” each time.
As for `CCCCCCCCCCCCCC[N+](C)(C)Cc1ccccc1`, the Potency in assay [1] was 39.5 µM (active) and 19 µM (active) and 17.8 mM (active); in assay [3], 35.2 µM (active) and 15.1 µM (active) and 14.1 mM (active); in [4] it was 55.8 µM (active) and 21.3 µM (active) and 20 mM (active); in [5], 49.7 µM (active) and 21.3 µM (active) and 17.8 mM (active); in assay [6] it was 5.58 µM (active) and 6.74 µM (active) and 5.01 mM (active); in [7], 49.7 µM (active) and 20 mM (active). Moreover, the Potency in [8] was 44.3 µM (active) and 23.9 µM (active) and 20 mM (active); in assay [9] it was 26.8 µM (active) and 20 mM (active). Moreover, in assay [2], the Potency result is “inactive”.
As for `CCc1ccc(Br)cc1`, the Potency result in assay [1], in [2], in assay [3], in assay [4], in assay [5] and in [6] was “inactive” in each case. The Potency entry in [7], in [8] and in [9] was “inactive” throughout.
As for `CC(CCc1ccccc1)NCC(O)c1ccc(O)c(C(N)=O)c1` (stereo not given), the Potency entry in assay [1], in assay [2], in assay [3], in assay [4], in assay [5] and in assay [6] was “inactive” each time. Further, the Potency result in assay [7], in assay [8], in [10] and in assay [9] was “inactive” throughout.
For the compound `Nc1nc2c(ncn2COCCO)c(=O)[nH]1`, the Potency entry in [1], in assay [2], in assay [3], in assay [4], in assay [5] and in assay [6] was “inactive” in each case. In addition, the Potency result in assay [7], in [8], in assay [10] and in assay [9] was “inactive” in each case.
For the compound `FC(F)(F)c1cccc(Cl)c1`, the Potency result in assay [1], in assay [2], in assay [3], in assay [4], in assay [5] and in [6] was “inactive” in each case. Further, the Potency entry in [7], in [8] and in assay [9] was “inactive” each time.
For the compound `C#Cc1ccc(-c2ccccc2F)cc1`, the Potency entry in assay [1], in [2], in assay [3], in assay [4], in [5] and in assay [6] was “inactive” each time. Besides, the Potency entry in assay [7], in [8], in [10] and in [9] was “inactive” each time.
As to `CCc1cccc(CC)c1NC(=O)CN(CC(=O)O)CC(=O)O`, the Potency result in [1], in assay [2], in assay [3], in [4], in assay [5] and in [6] was “inactive” in each case. The Potency entry in assay [7], in [8], in [10] and in assay [9] was “inactive” throughout.
As for `O=C(O)[C@H](O)[C@@H](O)[C@H](O[C@@H]1O[C@H](CO)[C@H](O)[C@H](O)[C@H]1O)[C@H](O)CO`, the Potency entry in assay [1], in assay [2], in assay [3], in assay [4], in [5] and in assay [6] was “inactive” in each case. The Potency entry in assay [7], in assay [8], in assay [10] and in [9] was “inactive” throughout.
Consider `Cc1cccc(C(=O)O)c1O`, for which the Potency entry in assay [1], in assay [2], in [3], in [4], in [5] and in [6] was “inactive” throughout. The Potency result in assay [7], in assay [8] and in assay [9] was “inactive” each time.
Consider `CCCCCCCCCCCCCCCC[N+](C)(C)CC`, for which the Potency in [1] is 39 µM (active) and 21.3 µM (active); in assay [3] it was 17.4 µM (active) and 19 µM (active); in [4], 55.1 µM (active) and 23.9 µM (active); in [5], 49.1 µM (active) and 23.9 µM (active); in assay [6] it was 8.74 µM (active) and 4.77 µM (active); in assay [7], 21.9 µM (active). Moreover, the Potency in assay [8] is 55.1 µM (active); in [9], 55.1 µM (active) and 19 µM (active). Besides, the Potency result in assay [2] and in [10] was “inactive” in each case.
On to `CCC(COC(=O)CCS)(COC(=O)CCS)COC(=O)CCS`, for which the Potency result in assay [1], in assay [2], in assay [3], in assay [4], in assay [5] and in assay [6] was “inactive” throughout. For the same compound, the Potency entry in [7], in [8] and in assay [9] was “inactive” throughout.
For the compound `CC(C)OC(=O)C(O)(CC(=O)O)CC(=O)O`, the Potency result in assay [1], in assay [2], in [3], in [4], in assay [5] and in assay [6] was “inactive” in each case. In addition, the Potency result in [7], in assay [8] and in assay [9] was “inactive” each time.
